According to publication PMC5540273 (PLoS ONE, 2017):

Experiments:
Details in all cases: concentration: 1 μM, replicates: in singlicate; n = 1
BTK = system: BTK
BUB1 = system: BUB1
CAMK1B = system: CAMK1B
CAMK1D = system: CAMK1D
CAMK1G = system: CAMK1G
CAMK1 = system: CAMK1
CAMK2A = system: CAMK2A
CAMK2B = system: CAMK2B
CAMK2D = system: CAMK2D
CAMK2G = system: CAMK2G
CAMK4 = system: CAMK4
CAMKK1 = system: CAMKK1
CAMKK2 = system: CAMKK2
CASK = system: CASK
CDC2L1 = system: T1, CDC2L1
T1 construct: gene CDK11B

CDC2L2 = system: CDC2L2
CDC2L5 = system: T2, CDC2L5
T2 construct: gene CDK13

CDK11 = system: T3, CDK11
T3 construct: gene CDK19

CDK2 = system: CDK2
CDK3 = system: CDK3
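Further: KINOMEscan kinase panel screen.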

Compound	%Inh (BTK)	%Inh (BUB1)	%Inh (CAMK1B)	%Inh (CAMK1D)	%Inh (CAMK1G)	%Inh (CAMK1)	%Inh (CAMK2A)	%Inh (CAMK2B)	%Inh (CAMK2D)	%Inh (CAMK2G)	%Inh (CAMK4)	%Inh (CAMKK1)	%Inh (CAMKK2)	%Inh (CASK)	%Inh (CDC2L1)	%Inh (CDC2L2)	%Inh (CDC2L5)	%Inh (CDK11)	%Inh (CDK2)	%Inh (CDK3)
CN1c2ccc(-c3ccc(C(N)=O)cc3)cc2-c2[nH]ncc2S1(=O)=O	0%	0%	32%	10%	0%	27%	11%	7%	18%	2%	16%	100%	21%	1%	0%	0%	2%	0%	0%	0%
CNCc1ccc2nc(NC(=O)c3ccc(C(C)(C)C)cc3)cn2c1	32%	26%	33%	1%	0%	1%	4%	2%	1%	12%	6%	0%	12%	18%	16%	4%	33%	4%	0%	7%
Cc1cccc2c(-c3ccncn3)c(-c3ccc(F)cc3)nn12 [GW515532]	0%	65%	9%	0%	0%	5%	0%	0%	0%	0%	0%	0%	0%	0%	0%	3%	0%	0%	0%	3%
COc1ccc(Nc2nccc(-c3ccc(NC(=O)c4cc5cc(F)ccc5[nH]4)cc3)n2)cc1 [GSK1229496]	0%	29%	26%	0%	6%	0%	0%	0%	3%	34%	0%	0%	17%	0%	0%	14%	0%	22%	0%	0%
Fc1ccc(-c2nc[nH]c2-c2ccncc2)cc1 [SB-217360]	0%	84%	0%	10%	0%	0%	0%	0%	0%	0%	0%	0%	1%	13%	0%	0%	0%	0%	0%	0%
O=C1NC(=O)C(c2ccc(Cl)cc2)=C1Nc1ccc(O)cc1 [SB-340867]	0%	0%	0%	99.8%	0%	100%	0%	0%	0%	6%	0%	0%	0%	4%	0%	0%	0%	0%	0%	4%
Fc1ccc(-c2nn3cccc(F)c3c2-c2ccncc2)cc1 [GW475620]	0%	53%	39%	10%	40%	6%	0%	0%	6%	14%	19%	0%	5%	4%	0%	0%	0%	10%	7%	0%
COc1ccc(Nc2nccc(N3CCC(NC(=O)C(C)c4ccc(Cl)cc4)C3)n2)cc1 (stereo not drawn) [GSK1379735]	0%	17%	5%	14%	0%	9%	14%	25%	1%	15%	0%	18%	5%	48%	6%	6%	0%	21%	0%	24%
COc1ccc(Nc2nccc(N3CCC(NC(=O)C(C)c4ccc(Cl)cc4)CC3)n2)cc1 (stereo not drawn) [GSK1379812]	0%	6%	32%	23%	13%	25%	0%	0%	14%	36%	0%	0%	31%	3%	0%	10%	0%	63%	0%	0%
Cc1ccccc1-c1cc(-c2c[nH]nc2-c2ccccn2)ccn1 [GW680061]	3%	35%	0%	16%	0%	9%	0%	0%	0%	11%	0%	0%	0%	25%	0%	9%	0%	2%	0%	17%
CCc1ccc(-c2ccc3c(c2)-c2n[nH]cc2S(=O)(=O)N3C)cc1	0%	0%	0%	0%	0%	0%	0%	0%	21%	5%	11%	10%	6%	29%	0%	0%	0%	7%	26%	0%
COc1ccc(Nc2nccc(N3CCC(NC(=O)c4cc5ccccc5s4)C3)n2)cc1 (stereo not drawn) [GSK1379738]	0%	49%	0%	5%	67%	17%	0%	0%	59%	11%	0%	11%	2%	21%	0%	17%	0%	41%	0%	12%
Cc1cnc(N)c(/C=C/c2cncc(C(=O)NCCc3ccc(Cl)cc3Cl)c2)c1.Cl [GSK190937]	1%	9%	0%	10%	7%	12%	0%	0%	6%	27%	0%	7%	20%	7%	0%	17%	0%	92.8%	0%	6%
COc1ccc(Nc2nccc(NCCNC(=O)Nc3cc(C)ccc3C)n2)cc1 [GSK1379899]	0%	0%	4%	0%	0%	3%	0%	0%	0%	0%	0%	13%	0%	0%	0%	0%	0%	0%	0%	6%
Cc1ccc(NC(=O)Nc2ccccc2F)cc1-c1ccc(C(=O)Nc2ccncc2)cc1 [GSK1398477]	0%	0%	59%	33%	16%	29%	0%	0%	14%	37%	5%	15%	31%	17%	8%	10%	0%	12%	0%	24%
COC(=O)c1cccc(NC(=O)NC2CCN(c3ccnc(Nc4ccc(F)cc4)n3)C2)c1 (stereo not drawn) [GSK1379725]	0%	0%	16%	0%	0%	0%	0%	0%	0%	0%	0%	0%	0%	25%	0%	0%	0%	68%	0%	4%
COc1ccc(-c2coc3ccc(-c4nnc(C)o4)cc23)cc1	0%	0%	0%	13%	5%	0%	0%	0%	5%	0%	13%	0%	16%	0%	0%	0%	21%	0%	0%	0%
COc1ccc2cc(-c3nc(-c4ccccc4C(C)C)[nH]c3-c3ccncc3)ccc2c1 [SB-660566]	0%	89%	31%	7%	0%	7%	0%	0%	2%	4%	7%	8%	0%	7%	0%	2%	0%	33%	0%	13%
CNc1nc(-c2ccc3c(N)n[nH]c3c2)cc(N2C[C@@H](C(=O)NC3CCCCC3)OC[C@H]2C)n1 [GSK2375584]	7%	36%	0%	20%	0%	19%	0%	0%	15%	34%	0%	21%	35%	12%	0%	25%	0%	16%	0%	0%
Cn1cncc1-c1cc2c(Nc3ccc(OCc4ccccc4)cc3)ncnc2cn1 [GW281179]	0%	34%	25%	14%	0%	20%	0%	0%	12%	36%	0%	3%	32%	20%	0%	17%	0%	47%	0%	7%
CNC(=O)c1ccc(C)c(-n2c(C)cc(OCc3ccc(F)cc3F)c(Br)c2=O)c1	0%	0%	0%	0%	0%	0%	0%	0%	0%	0%	0%	0%	1%	0%	0%	0%	0%	57%	0%	15%
